VDR inh: blocks the human vitamin D receptor; P11473; VDR-SRC2-3 peptide fluorescence polarization, 2 h; Potency, µM, for the others: max response, negative = inhibition, actives largely listed as inhibitors; hit rate 0.93% among 400,000; note: % is set by controls: 0 for no effect and ±100 for the full control effect
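Fluorescence polarization assay of small-molecule disruption of VDR binding to coregulator peptide SRC2-3. Compounds and controls pin-transferred, then read after 2 h incubation at ambient room temperature.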
G9a inh: G9a (human) methyltransferase inhibition. G9a H3K9 monomethylation, AlphaScreen, 2 h. hit rate 8.8% among 350,000. Potency, µM (doses to about 102 µM), for the others: top-dose activity, negative = inhibition, most hits filed as inhibitors. Q96KQ7; note: % is set by controls: 0 for no effect and ±100 for the full control effect; nearly all actives have a fitted effect of over 75% in size
Target sequence (Q96KQ7 913-1193 limits assumed): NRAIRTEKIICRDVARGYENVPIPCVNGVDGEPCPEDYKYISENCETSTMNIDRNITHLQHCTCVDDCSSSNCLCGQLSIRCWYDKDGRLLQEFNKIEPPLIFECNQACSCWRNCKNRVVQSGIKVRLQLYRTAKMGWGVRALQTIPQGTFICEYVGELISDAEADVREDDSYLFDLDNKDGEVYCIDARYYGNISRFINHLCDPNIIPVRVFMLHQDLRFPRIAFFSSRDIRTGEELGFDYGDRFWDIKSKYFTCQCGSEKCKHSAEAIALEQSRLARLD
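Chemiluminescent proximity detection of H3K9 monomethylation, read after 10 min bead incubation in the dark. Reaction: 20 nM G9a, 500 nM biotin-H3K9 peptide, 20 uM SAM cofactor, 2 h, room temperature, following 15 min enzyme-compound preincubation.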
BAZ2B inh: inhibitors of human BAZ2B bromodomain. Q9UIF8. AlphaScreen BAZ2B-H3K14Ac peptide displacement. Potency, µM (doses to about 114 µM), for inactives: top-dose activity change, negative = inhibition, most hits filed as inhibitors. hit rate 4.4% among 360,000. AID 504333; note: % is set by controls: 0 for no effect and ±100 for the full control effect; nearly all actives have a fitted effect of over 60% in size
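Complex of BAZ2B and biotin-H3K14Ac (50 nM apiece) forms over 30 min at RT, then faces library compounds up to 110 uM for another 30 min; AlphaScreen beads added, 20 min dark incubation, luminescence read.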
HP1b binding inh: blocks HP1-beta chromodomain binding to methylated histone tails; P83916; AlphaScreen HP1-beta / biotin-H3K9me3 peptide binding; Potency, µM (doses to about 114 µM), inactives show at the highest dose activity change, negative = inhibition, hits mostly inhibitors; hit rate 0.56% among 390,000; note: nearly all actives have a fitted effect of over 70% in size
Target sequence (P83916 whole entry, looked up): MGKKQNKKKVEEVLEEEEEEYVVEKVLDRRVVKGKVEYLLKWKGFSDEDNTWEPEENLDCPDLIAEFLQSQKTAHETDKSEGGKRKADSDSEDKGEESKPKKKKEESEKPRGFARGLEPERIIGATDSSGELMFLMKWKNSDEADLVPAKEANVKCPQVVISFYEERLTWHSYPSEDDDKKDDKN
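HP1-beta protein (50 nM final) preincubated 30 min at room temperature with biotinylated H3(1-18)K9me3 peptide (50 nM) in PBS pH 7.4, 0.01% Tween-20, then compound added for 30 min. AlphaScreen streptavidin donor/nickel chelate acceptor beads (10 ug/mL final), 30 min dark, luminescence read.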
JMJD2A Tudor: inhibitors of human JMJD2A Tudor domain | AlphaScreen JMJD2A-Tudor / H3K4me3 peptide binding | O75164 | Potency, µM (titrated, usually from 114 µM), inactives show at the highest dose activity change, negative = inhibition, usual class: inhibitors | hit rate 4.4% among 390,000; note: % is set by controls: 0 for no effect and ±100 for the full control effect; nearly all actives have a fitted effect of over 50% in size
PLK1 PBD block: inhibitors of human PLK1 polo-box domain binding. P53350. Plk1 PBD binding of FITC phosphopeptide, fluorescence polarization. Potency, µM, without a hit: max response, negative = inhibition, usual class: inhibitors. hit rate 2.8% among 360,000. AID 720504; note: series mostly up to about 57 µM; % is set by controls: 0 for no effect and ±100 for the full control effect; nearly all actives have a fitted effect of over 65% in size
Numbers without * were called inactive; i = inactive; ? = inconclusive; nt = not tested or not shown; [ ] = another dose, or the depositor's remark. An excerpt weighted towards active compounds, which were near 11% of everything screened. Calls come from the whole dose curve; as a rule, active = well fitted curve in the direction sought with a large enough effect; inconclusive = small, poorly fitted or top-dose-only effect, or another doubt; inactive = no such curve, though single readings can be large; an effect the other way counts as inactive or inconclusive. Potency is the fitted concentration of half-maximal effect.

SMILES	VDR inh	G9a inh	BAZ2B inh	HP1b binding inh	JMJD2A Tudor	PLK1 PBD block
Cc1[nH]c(C)c(S(=O)(=O)NCc2ccco2)c1C(=O)N1CCCCC1	6.9%	-1.0%	-13.9%	58.9%	-5.3%	0.7%
COc1ccc(N2CCN(CC(O)COc3ccc(C)cc3C)CC2)cc1 (stereo unspecified)	-2.7%	39.8µM*	39.8µM*	?	44.7µM*	-9.4%
O=C(Cn1nc(-c2ccccc2)c2cnc3ccc(F)cc3c21)NC1CCCC1	3.0%	8.1%[59 µM]	-3.3%	7.2%	-11.0%	nt
Cc1cc(Cl)ccc1NC(=O)CN1C(=O)C(=O)N(C2CCCC2)C1=O	-10.9%	15.2%[12.7 µM]	-2.6%	30.9%	-10.4%	-8.9%
C=CCN(c1ccc(C(=O)Nc2ccc(NC(C)=O)cc2)cc1)S(C)(=O)=O	35.5µM*	-25.0%	6.9%	-6.9%	14.1µM*	21.2µM*
CCOc1ccccc1C(=O)NCc1ccc2c(c1)CCN2C(=O)c1ccccc1	15.5%	0.1%[59 µM]	-1.4%	27.0%	-12.7%	nt
C=CCOc1ccc(CNn2cn[nH]c2=S)cc1OCC	7.0%	32.3%[0.501 µM]	-3.8%	20.3%	8.91µM*	1.2%
COc1ccc(-c2nc(SC(C)C(=O)NCC3CCCO3)n[nH]2)cc1 (stereo unspecified)	-4.8%	15.8µM*	-8.8%	20.1%	-14.5%	0.0%
O=C(Nc1ccc(Br)cc1)N1CCc2ccccc2C1	7.4%	1.2%	0.8%	71.5%	5.5%	-1.3%
O=C1CC(c2ccco2)CC2=C1C1c3ccccc3C(=O)N1c1ccccc1N2 (stereo unspecified)	7.0%	17.8µM*	?	-12.1%	-23.2%	-2.4%
COC(=O)[C@@]12CCCCN1[C@H](c1ccc(-c3ccc(F)cc3)cc1)[C@@H]1C(=O)N(C)C(=O)[C@@H]12	-8.3%	-11.9%[2.33 µM]	-31.3%	15.2%	-31.5%	-2.5%
Cc1ccc(S(=O)(=O)N2CCN(C(=O)/C=C/c3ccco3)CC2)cc1	-1.3%	44.7µM*	50.1µM*	?	79.4µM*	-19.5%
CC1(C)c2ssc(=S)c2-c2ccccc2N1C(=O)CSC1=NCCS1	-14.1%	25.1µM*	25.1µM*	?	8.91µM*	-15.3%
CCCOc1cccc(C2C(C(=O)c3ccc(C)o3)=C(O)C(=O)N2c2nc(C)c(C(C)=O)s2)c1 (stereo unspecified)	?	15.8µM*	56.2µM*	8.5%	-26.5%	?
O=C(OCc1cnc(Cl)s1)c1cccs1	-15.2%	nt	-7.1%	64.2%	17.0%	0.7%
COc1ccc(OC)c(C2C(C(C)=O)=C(O)C(=O)N2c2ccc(F)cc2)c1 (stereo unspecified)	-4.5%	-15.4%[59 µM]	-5.1%	38.2%	?	-9.5%
COC(=O)CNC(=O)CNC(=O)c1nn(-c2ccc(OC)c(OC)c2)c(=O)c2ccccc12	-14.5%	10.0%	3.4%	25.5%	-5.7%	-17.2%
O=C1CC(c2ccccc2)CC(O)=C1C=Nc1ccccc1 (stereo unspecified)	-0.5%	2.2%	6.6%	-3.8%	?	23.8µM*
NC(=O)c1c(NC(NC(=O)c2ccco2)C(=O)c2ccc(Cl)cc2)sc2c1CCCC2 (stereo unspecified)	-18.7%	25.1µM*	?	-10.1%	?	?
O=C(CSc1nc2c(c(=O)n1-c1ccc(F)cc1)SCC2)Nc1ccc2c(c1)OCO2	3.6%	nt	nt	1.7%	-23.2%	0.4%
CCCCNC(=O)C1(C)CCN1C(=O)c1ccc2sccc2c1 (stereo unspecified)	nt	nt	nt	nt	nt	6.3%
Cc1ccc(C)c(SCC(=O)Nc2cc(S(=O)(=O)N3CCOCC3)ccc2C)c1	-13.5%	14.1µM*	5.5%	15.8%	-17.9%	?
Cc1nc2sccn2c(=O)c1S(=O)(=O)NCc1ccccc1	-5.8%	17.9%	3.1%	48.5%	-7.0%	-4.3%
O=c1[nH]c2cnn(-c3ccccc3)c2c(=O)n1O	7.7%	nt	nt	14.1%	56.2µM*	-7.6%
